In the supplement of paper PMC10981050:
“And” between values parts separate entries of the source, which are not always exact repeats. Equal values may be shown once. Where a name gives a salt, the structure may show the parent alone.

Tests used:
Assay in all cases: cell viability relative to vehicle control; higher = less cytotoxic
Conditions in all cases: 10 µM
K562 = tested on: K562
Procedure, shortened: (§1)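 Four leukaemia lines, as CRISPR-edited mutant clones and isogenic wild-type clones, were tested against Selleck bioactive, kinase and epigenetic probe libraries after removal of identity-inconsistent compounds. Cells were exposed to a single 10 µM dose for 48 h, and CellTiter-Glo luminescence was then read. Viability was calculated relative to the on-plate vehicle control.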

MARIMO = tested on: MARIMO
Procedure, shortened: as §1

MOLM14 = tested on: MOLM14
Procedure, shortened: as §1

OCI-AML2 = tested on: OCI-AML2
Procedure, shortened: as §1

| Compound | cell viability (K562; SRSF2 genotype: SRSF2 P95H/wt) | cell viability (K562; SRSF2 genotype: SRSF2 wt/wt) [%] | cell viability (MARIMO; SRSF2 genotype: SRSF2 P95H/wt) [%] | cell viability (MARIMO; SRSF2 genotype: SRSF2 wt/wt) [%] | cell viability (MOLM14; SRSF2 genotype: SRSF2 P95H/wt) [%] | cell viability (MOLM14; SRSF2 genotype: SRSF2 wt/wt) [%] | cell viability (OCI-AML2; SRSF2 genotype: P95H/wt) [%] | cell viability (OCI-AML2; SRSF2 genotype: wt/wt) [%] |
| --- | --- | --- | --- | --- | --- | --- | --- | --- |
| CC(=O)CCc1ccccc1 [Benzylacetone] | 100% and 103% | 104 | 101 | 92.5 | 106 | 98.6 | 106 | 94.8 |
| COc1cc2c(Oc3ccc4[nH]c(C)cc4c3F)ccnc2cc1OCC1(N)CC1 [Anlotinib (AL3818) dihydrochloride] | 19.7% and 32.9% | 24.9 | 5.61 | 5.93 | 9.28 | 3.53 | 17.5 | 17.3 |
| O=C(Nc1cccc(Nc2ncc(Br)c(NCCc3cnc[nH]3)n2)c1)N1CCCC1 | 46.5% and 64.2% | 47.1 | 49.8 | 45.4 | 5.3 | 3.38 | 4.66 | 10.9 |
| C[C@H]1COC2=C1C(=O)C(=O)c1c2ccc2c1CCCC2(C)C [Cryptotanshinone] | 32.1% and 18.5% | 47.8 | 60.3 | 76.1 | 58.6 | 69.2 | 42.7 | 46.5 |
| C[C@@H](O)[C@H]1C(=O)N2C(C(=O)O)=C(S[C@@H]3CN[C@H](C(=O)Nc4cccc(C(=O)O)c4)C3)[C@H](C)[C@H]12 [Ertapenem sodium] | 108% and 107% | 105 | 103 | 109 | 99.6 | 107 | 97.1 | 99.8 |
| O=NO [Sodium Nitrite] | 107% and 104% | 95.9 | 99.9 | 99.4 | 96.4 | 101 | 97.8 | 99.5 |
| CC(C)OC(=O)CCC/C=C\C[C@@H]1[C@@H](/C=C/C(F)(F)COc2ccccc2)[C@H](O)C[C@@H]1O [Tafluprost] | 85.8% and 90.8% | 92.1 | 85 | 96.2 | 89.3 | 97.7 | 90.6 | 95 |
| Cc1ccc(/C=C2/C(=O)C3(C)CCC2C3(C)C)cc1 (stereo not drawn) [4-Methylbenzylidene camphor] | 105% and 97.8% | 96.1 | 90 | 108 | 95.5 | 104 | 89.4 | 99.7 |
| CN(C)Cc1ccc(S(=O)(=O)n2ccc(/C=C/C(=O)NO)c2)cc1 [Resminostat (RAS2410)] | 1.83% and 16.1% | 11.8 | 2.94 | 2.37 | 0.76 | 0.51 | 0.72 | 1.22 |
| NC(=S)c1ccncc1 [Thioisonicotinamide] | 107% and 101% | 98.9 | 96.9 | 105 | 103 | 105 | 99.4 | 110 |
| COc1ccc(Oc2cc(NCCC(F)(F)F)c3ncc(-c4ccc(C(=O)NC5CC5)c(C)c4)n3n2)c(F)c1F | 103% and 102% | 108 | 67.6 | 77.1 | 58.9 | 42.6 | 71.4 | 72.9 |
| CN1CCC(=C2c3ccccc3CC(=O)c3sccc32)CC1 [Ketotifen fumarate (Zaditor)] | 104% and 101% | 97.7 | 94.7 | 104 | 94.6 | 101 | 91 | 107 |
| Cc1ccc(-n2[nH]c(C)c(N=Nc3cccc(-c4cccc(C(=O)O)c4)c3O)c2=O)cc1C [Eltrombopag] | 77.1% and 80.1% | 74.4 | 62.2 | 71.6 | 77 | 74.6 | 68.8 | 70.1 |
| COc1cc2oc(=O)ccc2c(OC)c1C[C@@H](O)C(C)(C)O [Toddalolactone] | 106% and 101% | 104 | 102 | 105 | 112 | 106 | 102 | 104 |
| O=C(Nc1cc(Cl)cc2c1[nH]c1cnccc12)c1cccnc1 | 89% and 95.7% | 88.8 | 111 | 116 | 85.2 | 101 | 86.8 | 85.9 |
| COc1ccc(CNCc2cccc3ccccc23)cc1 | 91.6% and 97% | 95.1 | 88.5 | 97.4 | 97.4 | 101 | 92.4 | 101 |
| CN(C)Cc1cccc(N=C(c2ccccc2)c2c(O)[nH]c3cc(C(N)=O)ccc23)c1 | 80.6% and 81.5% | 78.9 | 72.2 | 83.8 | 11 | 15.9 | 23.9 | 31.1 |
| O=C1Nc2ccc(CN3C(=O)CSC3=O)cc2/C1=C/c1cc(CN2CCOCC2)c[nH]1 | 98.7% and 100% | 103 | 97.1 | 100 | 92 | 100 | 97.6 | 91 |
| CC(=O)O[C@H]1CC/C(C)=C/CC/C(C)=C/C[C@]2(C(C)C)CC[C@@]1(C)O2 [Incensole acetate] | 85.8% and 85.7% | 91.2 | 85.1 | 89.2 | 68.8 | 67.7 | 84.1 | 85.2 |
| Nc1ncnc2c1C(=O)N(c1ccc([C@H]3CC[C@H](CC(=O)O)CC3)cc1)CCO2 | 107% and 104% | 110 | 105 | 107 | 105 | 105 | 108 | 123 |
| CC[N+](CC)(CC)CCOc1cccc(OCC[N+](CC)(CC)CC)c1OCC[N+](CC)(CC)CC [Gallamine triethiodide (Flaxedil)] | 96% and 97.9% | 91.8 | 101 | 96.8 | 101 | 99.5 | 99 | 95.4 |

| Compound | cell viability (K562; SRSF2 genotype: SRSF2 P95H/wt) | cell viability (K562; SRSF2 genotype: SRSF2 wt/wt) [%] | cell viability (MARIMO; SRSF2 genotype: SRSF2 P95H/wt) [%] | cell viability (MARIMO; SRSF2 genotype: SRSF2 wt/wt) [%] | cell viability (MOLM14; SRSF2 genotype: SRSF2 P95H/wt) [%] | cell viability (MOLM14; SRSF2 genotype: SRSF2 wt/wt) [%] | cell viability (OCI-AML2; SRSF2 genotype: P95H/wt) [%] | cell viability (OCI-AML2; SRSF2 genotype: wt/wt) [%] |
| --- | --- | --- | --- | --- | --- | --- | --- | --- |
| CC(C)CC(CC(=O)NO)C(=O)N[C@@H](Cc1ccc2ccccc2c1)C(=O)N[C@@H](C)C(=O)NCCN (stereo partly drawn) | 105% | 110 | 112 | 109 | 99.1 | 104 | 110 | 106 |
| CC1(C)CC[C@]2(C(=O)O)CC[C@]3(C)C(=CC[C@@H]4[C@@]5(C)C[C@@H](O)[C@H](O)C(C)(C)[C@@H]5CC[C@]43C)[C@@H]2C1 [Maslinic acid] | 84.2% and 80.1% | 84.5 | 91.3 | 108 | 90.7 | 86.9 | 77 | 82.2 |
| C[C@H](Cc1cc2c(c(C(N)=O)c1)N(CCCO)CC2)NCCOc1ccccc1OCC(F)(F)F [Silodosin] | 81.7% and 88.2% | 87.5 | 86.2 | 85.6 | 87.2 | 89.5 | 74.7 | 80 |
| CCC/C=C1\OC(=O)C2=C1CCC=C2 [Ligustilide] | 84.1% and 83.7% | 85.5 | 60.9 | 65.6 | 52.7 | 49.4 | 64.8 | 63.9 |
| Cc1ccccc1C(=O)Nc1ccc(C(=O)N2CCCC(N(C)C)c3ccccc32)cc1 (stereo not drawn) [Mozavaptan] | 93.3% and 90.1% | 85 | 88.9 | 93.2 | 97.1 | 102 | 95.5 | 97.1 |
| Cc1cc(C2CCCCC2)n(O)c(=O)c1 [Ciclopirox ethanolamine] | 59.6% and 58.8% | 47.2 | 21.4 | 26.4 | 8.86 | 2.23 | 18 | 18 |
| C[C@@H]1C[C@H]2[C@@H]3CCC4=CC(=O)C=C[C@]4(C)[C@@]3(Cl)[C@@H](O)C[C@]2(C)[C@@]1(OC(=O)c1ccco1)C(=O)CCl [Mometasone furoate] | 91.2% and 98.8% | 92.2 | 87.8 | 103 | 82.7 | 79 | 113 | 118 |
| COC(=O)[C@@]1(C)CC[C@]2(C(=O)O)CC[C@]3(C)C(=CC[C@@H]4[C@@]5(C)C[C@H](O)[C@H](O[C@@H]6OC[C@@H](O[C@@H]7O[C@H](CO)[C@@H](O)[C@H](O)[C@H]7O)[C@H](O)[C@H]6O)[C@@](C)(CO)[C@@H]5CC[C@]43C)[C@@H]2C1 [Esculentoside A] | 110% and 105% | 105 | 104 | 108 | 108 | 107 | 96.8 | 105 |
| CCCC(=O)OCOC(=O)C1=C(C)NC(C)=C(C(=O)OC)C1c1cccc(Cl)c1Cl (stereo not drawn) [Clevidipine Butyrate] | 102% and 105% | 104 | 100 | 107 | 104 | 109 | 107 | 108 |
| C[C@H](Nc1ncnc2[nH]cnc12)c1cc2ccc(F)cc2nc1-c1ccccn1 | 90.3% and 89.3% | 91.5 | 81.5 | 85 | 69.2 | 67 | 64.5 | 73.4 |
| CN1CCN(c2ccc3nc(-c4c(N)c5c(F)cccc5[nH]c4=O)[nH]c3c2)CC1 [Dovitinib (TKI-258, CHIR-258)] | 59.5% and 69.8% | 57.1 | 22.1 | 32.9 | 2.27 | 0.38 | 3.02 | 6.09 |
| CC(=O)Nc1ccccc1 [Acetanilide (Antifebrin)] | 104% | 101 | 106 | 106 | 96.4 | 101 | 105 | 102 |
| COc1cccc(C(N)=O)c1 [3-Methoxybenzamide] | 106% and 99.6% | 111 | 104 | 102 | 103 | 107 | 101 | 115 |
| CO[C@]1(CC[C@@H](C)CO[C@@H]2O[C@H](CO)[C@@H](O)[C@H](O)[C@H]2O)O[C@H]2C[C@H]3[C@@H]4CC=C5C[C@@H](O[C@@H]6O[C@H](CO)[C@@H](O[C@@H]7O[C@@H](C)[C@H](O)[C@@H](O)[C@H]7O)[C@H](O)[C@H]6O[C@@H]6O[C@@H](C)[C@H](O)[C@@H](O)[C@H]6O)CC[C@]5(C)[C@H]4CC[C@]3(C)[C@H]2[C@@H]1C [Methylprotodioscin] | 0.68% and 0.5% | 1.3 | 0.54 | 0.79 | 0.52 | 0.56 | 0.5 | 0.54 |
| Cc1ncc(CO)c(CO)c1O [Pyridoxine hydrochloride] | 104% and 103% | 111 | 104 | 112 | 105 | 110 | 104 | 96.7 |
| CCOC(=O)C=Cc1ccc(OC)cc1 [Ethyl 4-Methoxycinnamate] | 86% and 83.2% | 80 | 81.3 | 88.4 | 83.9 | 84.5 | 84.6 | 83.5 |
| CC(C)n1cnc2c(NCCc3ccc(O)cc3)nc(-c3csc4ccccc34)nc21 [StemRegenin 1] | 50.9% and 50.1% | 56 | 84.6 | 92.4 | 64.5 | 89.6 | 86.8 | 83.5 |
| O=C(O)c1cc(/N=N/c2ccc(O)c(C(=O)O)c2)ccc1O [Olsalazine Sodium] | 86.9% and 86% | 81.6 | 88.2 | 92.2 | 85.2 | 88.4 | 94.1 | 90.1 |
| O=C(O)c1cc(C(F)(F)F)ccc1N1CC[C@H](OCc2ccccn2)C1 | 107% and 109% | 100 | 114 | 113 | 102 | 102 | 106 | 104 |
| Cc1cccc(C)c1N(CC(=O)Nc1ccc(-c2ncon2)cc1)C(=O)C1CCS(=O)(=O)CC1 [Amenamevir] | 99.9% and 92.8% | 98.8 | 94.5 | 106 | 96.4 | 105 | 88.5 | 93.4 |
